We go through ten compounds from PubChem BioAssay (NCI).

About 79,000 compounds went through this panel and 15% of them were active in at least one assay; those are over-represented in the sample as a whole. Unmarked numbers belong to inactive results. Active and inactive are the calls of the source. Rule as the data show it: active = growth inhibition above about 70%; inactive = the rest.

Assay [1] in a line: NCI Yeast Anticancer Drug Screen. Data for the rad50 strain (AID 155).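 Also: 0% = growth of vehicle-only cultures of the same strain.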 The note with it: S. cerevisiae rad50 strain growth inhibition, hits give high values. The method, boiled down: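 A DNA repair-deficient yeast mutant serves as the test organism; compound-induced growth inhibition is calculated against vehicle-treated cells.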
The nature of assay [2]: NCI Yeast Anticancer Drug Screen. Data for the mec2-1 strain (AID 157). The note with it: S. cerevisiae mec2-1 strain, hits give high values. The essentials: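 Yeast mec2-1 mutant treated with compound. Readout: growth inhibition vs vehicle controls.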
A short description of assay [3]: NCI Yeast Anticancer Drug Screen. Data for the sgs1 mgt1 strain (AID 161).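 Also: 0% = growth of cultures given vehicle only.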 Conditions: S. cerevisiae sgs1 mgt1 strain, hits give high values. The essentials: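 Genetically altered yeast, compound exposure, growth inhibition relative to vehicle.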
Assay [4] can be described thus: NCI Yeast Anticancer Drug Screen. Data for the cln2 rad14 strain (AID 165).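 Also: 0% = growth equal to vehicle treated cultures.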 The note with it: S. cerevisiae cln2 rad14 strain, hits give high values. The essentials:
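cln2 rad14 yeast strain; compound exposure; growth inhibition read vs vehicle controls.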

Assay [5] in a line: NCI Yeast Anticancer Drug Screen. Data for the bub3 strain (AID 167). The note with it: S. cerevisiae bub3 mutant strain, hits give high values. The essentials: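 Inhibition values come from growth of compound-treated mutant yeast normalised to vehicle-treated controls.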
Assay [6] in a line: NCI Yeast Anticancer Drug Screen. Data for the mlh1 rad18 strain (AID 175). Conditions: S. cerevisiae mlh1 rad18 strain growth inhibition, hits give high values. The method, boiled down: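 Yeast w/ defined DNA-repair lesions; compound exposure; growth vs vehicle controls → % inhibition.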
Setting [7] is: at 5.0 µM (retest, dose inferred, filed as 0.5).
The mark [8] stands for this setting: at 50.0 µM (retest, dose inferred, filed as 5.0).

In the case of `CN(C)c1ccc(/C=C/c2cc3scc(-c4ccccc4)[n+]3c3ccccc23)cc1`, the growth inhibition in assay [1] (setting [7]) was -2%; in assay [1] (setting [8]), 87% (active); in assay [1] (at 50.0 µM) it was 98.7% (active); in assay [2] (setting [7]) it was 4%; in assay [2] (setting [8]), 99% (active); in assay [2] (at 50.0 µM), 99.5% (active). The growth inhibition in assay [3] (setting [7]) is -1%; in assay [3] (setting [8]) it was 99% (active); in assay [3] (at 50.0 µM), 99.4% (active); in assay [4] (setting [7]), -3%; in assay [4] (setting [8]), 98% (active); in assay [4] (at 50.0 µM), 99% (active). For the same compound, the growth inhibition in assay [5] (setting [7]) was 18%; in assay [5] (setting [8]), 97% (active); in assay [5] (at 50.0 µM), 99% (active); in assay [6] (setting [7]) it was 14%; in assay [6] (setting [8]), 99% (active); in assay [6] (at 50.0 µM), 99.2% (active).
On to `ClC1CCCCC1[Se](Cl)(Cl)C1CCCCC1Cl` (stereo not given), for which the growth inhibition in assay [1] (setting [7]) was 34%; in assay [1] (setting [8]), 98% (active); in assay [1] (at 50.0 µM) it was 99% (active); in assay [2] (setting [7]) it was 45%; in assay [2] (setting [8]), 100% (active); in assay [2] (at 50.0 µM), 98.7% (active). The growth inhibition in assay [3] (setting [7]) was 12%; in assay [3] (setting [8]) it was 99% (active); in assay [3] (at 50.0 µM), 99.5% (active); in assay [4] (setting [7]), -15%; in assay [4] (setting [8]), 99% (active); in assay [4] (at 50.0 µM), 97.9% (active). Further, the growth inhibition in assay [5] (setting [7]) is 8%; in assay [5] (setting [8]), 99% (active); in assay [5] (at 50.0 µM), 95.6% (active); in assay [6] (setting [7]), 43%; in assay [6] (setting [8]), 99% (active); in assay [6] (at 50.0 µM), 98.8% (active).
As for `O=C(Cc1c2ccccc2cc2c1ccc1ccccc12)N(CCCl)CCCl`, the growth inhibition in assay [1] (setting [7]) was 61%; in assay [1] (setting [8]), 94% (active); in assay [1] (at 50.0 µM) it was 98.8% (active); in assay [2] (setting [7]) it was 15%; in assay [2] (setting [8]), 97% (active); in assay [2] (at 50.0 µM), 99.3% (active). Besides, the growth inhibition in assay [3] (setting [7]) was 80% (active); in assay [3] (setting [8]), 98% (active); in assay [3] (at 50.0 µM), 99.2% (active); in assay [4] (setting [7]) it was 5%; in assay [4] (setting [8]) it was 95% (active); in assay [4] (at 50.0 µM), 94.3% (active). Besides, the growth inhibition was 17% in assay [5] (setting [7]); 97% (active) in assay [5] (setting [8]); 98.3% (active) in assay [5] (at 50.0 µM); 42% in assay [6] (setting [7]); 96% (active) in assay [6] (setting [8]); 99% (active) in assay [6] (at 50.0 µM).
On to `NC(=O)c1cc([N+](=O)[O-])c(Cl)c([N+](=O)[O-])c1Cl`, for which the growth inhibition in assay [1] (setting [7]) is 34%; in assay [1] (setting [8]), 65%; in assay [1] (at 50.0 µM), 88.9% (active); in assay [2] (setting [7]), 41%; in assay [2] (setting [8]), 78% (active); in assay [2] (at 50.0 µM) it was 86.7% (active). In addition, the growth inhibition in assay [3] (setting [7]) is 83% (active); in assay [3] (setting [8]) it was 98% (active); in assay [3] (at 50.0 µM), 91.5% (active); in assay [4] (setting [7]), 91% (active); in assay [4] (setting [8]) it was 100% (active); in assay [4] (at 50.0 µM), 90.3% (active). The growth inhibition is 66% in assay [5] (setting [7]); 97% (active) in assay [5] (setting [8]); 88.2% (active) in assay [5] (at 50.0 µM); 39% in assay [6] (setting [7]); 61% in assay [6] (setting [8]); 88.3% (active) in assay [6] (at 50.0 µM).
Consider `C[C@]12CC[C@H](OC3OC(CO)C(O)C(O)C3O)C[C@H]1CC[C@@H]1[C@@H]2CC[C@]2(C)[C@@H](C3=CCOC3=O)CC[C@]12O` (stereo not given in full), for which the growth inhibition in assay [1] (setting [7]) is 7%; in assay [1] (setting [8]) it was 4%; in assay [1] (at 50.0 µM) it was -11.2%; in assay [2] (setting [7]), 6%; in assay [2] (setting [8]), -2%; in assay [2] (at 50.0 µM), -6.9%. Further, the growth inhibition in assay [3] (setting [7]) is -17%; in assay [3] (setting [8]), -2%; in assay [3] (at 50.0 µM) it was 6.4%; in assay [4] (setting [7]), -11%; in assay [4] (setting [8]) it was -35%; in assay [4] (at 50.0 µM) it was 13.1%. Besides, the growth inhibition in assay [5] (setting [7]) was -22%; in assay [5] (setting [8]), 7%; in assay [5] (at 50.0 µM), -38.5%; in assay [6] (setting [7]), 6%; in assay [6] (setting [8]), 21%; in assay [6] (at 50.0 µM) it was 49.6%.
Take `ClCCN(Cc1ccccc1)CC1COc2ccccc2O1` (stereo not given): the growth inhibition in assay [1] (setting [7]) was 10%; in assay [1] (setting [8]), 72% (active); in assay [1] (at 50.0 µM), 91.2% (active); in assay [2] (setting [7]) it was -1%; in assay [2] (setting [8]), 79% (active); in assay [2] (at 50.0 µM) it was 92.1% (active). Moreover, the growth inhibition in assay [3] (setting [7]) is 7%; in assay [3] (setting [8]), 95% (active); in assay [3] (at 50.0 µM), 90.5% (active); in assay [4] (setting [7]), -2%; in assay [4] (setting [8]), 34%; in assay [4] (at 50.0 µM), 82.7% (active). The growth inhibition in assay [5] (setting [7]) is 11%; in assay [5] (setting [8]), 90% (active); in assay [5] (at 50.0 µM) it was 97.3% (active); in assay [6] (setting [7]) it was 15%; in assay [6] (setting [8]), 94% (active); in assay [6] (at 50.0 µM), 97.3% (active).
For `O=C1C=CC(=O)C(Br)C1Br` (stereo not given), the growth inhibition in assay [1] (setting [7]) was -20%; in assay [1] (setting [8]) it was 34%; in assay [1] (at 50.0 µM), 26.1%; in assay [2] (setting [7]) it was -8%; in assay [2] (setting [8]) it was 57%; in assay [2] (at 50.0 µM) it was 35.3%. Also, the growth inhibition was -7% in assay [3] (setting [7]); 66% in assay [3] (setting [8]); 46.3% in assay [3] (at 50.0 µM); 2% in assay [4] (setting [7]); 10% in assay [4] (setting [8]); 19.1% in assay [4] (at 50.0 µM). The growth inhibition in assay [5] (setting [7]) was -1%; in assay [5] (setting [8]), 52%; in assay [5] (at 50.0 µM), 71.2% (active); in assay [6] (setting [7]), 35%; in assay [6] (setting [8]), 57%; in assay [6] (at 50.0 µM), 66.2%.
Turning to `CCCCCCCC[N+]12CN3CN(CN(C3)C1)C2`, the growth inhibition in assay [1] (setting [7]) is -5%; in assay [1] (setting [8]), -21%; in assay [1] (at 50.0 µM), 1.75%; in assay [2] (setting [7]), -2%; in assay [2] (setting [8]), -33%; in assay [2] (at 50.0 µM), 4.1%. For the same compound, the growth inhibition was -6% in assay [3] (setting [7]); -28% in assay [3] (setting [8]); 7.75% in assay [3] (at 50.0 µM); 2% in assay [4] (setting [7]); -38% in assay [4] (setting [8]); 30.4% in assay [4] (at 50.0 µM). For the same compound, the growth inhibition in assay [5] (setting [7]) is 1%; in assay [5] (setting [8]), -25%; in assay [5] (at 50.0 µM), 31.8%; in assay [6] (setting [7]) it was -1%; in assay [6] (setting [8]), -26%; in assay [6] (at 50.0 µM), 16.9%.
`CC1(C)N=C(N)N=C(N)N1c1ccc(OCCCCNC(=O)Nc2ccc(S(=O)(=O)F)cc2)c(Cl)c1`: the growth inhibition in assay [1] (setting [7]) is -3%; in assay [1] (setting [8]) it was 96% (active); in assay [1] (at 50.0 µM), 98.3% (active); in assay [2] (setting [7]), -2%; in assay [2] (setting [8]) it was 97% (active); in assay [2] (at 50.0 µM), 99.3% (active). The growth inhibition in assay [3] (setting [7]) was -1%; in assay [3] (setting [8]), 98% (active); in assay [3] (at 50.0 µM) it was 99.4% (active); in assay [4] (setting [7]) it was -4%; in assay [4] (setting [8]) it was 98% (active); in assay [4] (at 50.0 µM), 97.3% (active). Besides, the growth inhibition is -3% in assay [5] (setting [7]); 98% (active) in assay [5] (setting [8]); 98.8% (active) in assay [5] (at 50.0 µM); -2% in assay [6] (setting [7]); 99% (active) in assay [6] (setting [8]); 99.1% (active) in assay [6] (at 50.0 µM).
`CC1=C(CC/C(C)=C/CCC2(C)CCC([C@H](C)C(=O)O)OO2)C(C)(C)CCC1` (stereo not given in full) (tested in a mixture with another compound): the growth inhibition was 18% in assay [1] (setting [7]); 97% (active) in assay [1] (setting [8]); 90.2% (active) in assay [1] (at 50.0 µM); 39% in assay [2] (setting [7]); 97% (active) in assay [2] (setting [8]); 93% (active) in assay [2] (at 50.0 µM). The growth inhibition in assay [3] (setting [7]) was 52%; in assay [3] (setting [8]) it was 96% (active); in assay [3] (at 50.0 µM), 93% (active); in assay [4] (setting [7]), 46%; in assay [4] (setting [8]) it was 97% (active); in assay [4] (at 50.0 µM), 90.5% (active). In addition, the growth inhibition was 9% in assay [5] (setting [7]); 97% (active) in assay [5] (setting [8]); 92.2% (active) in assay [5] (at 50.0 µM); 51% in assay [6] (setting [7]); 96% (active) in assay [6] (setting [8]); 91.3% (active) in assay [6] (at 50.0 µM).
